Assay results published in the supplement of paper PMC6555819.

Legend:
Test in all cases: PBM binding z-score (relative to random genomic background probes); higher = stronger binding; sequences stand for … in GC…GCGATTGACAGCGTAGAATGAAGG
[1] = system: FXR:RXRa (NR concentration 270 nM, RXRa partner concentration 90 nM)
Summary of the method: (§1)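 Custom Agilent 4×180K protein-binding microarrays carried double-stranded probes, each with a 34-nt variable region. These regions held direct-repeat seeds, single-nucleotide variants, half-site ablations and random human genomic background sequences. Ligand-free nuclear receptor dimers were incubated on the arrays for 1 h, antibodies against each partner (one per run) detected binding, and scanned fluorescence was regression-normalized. Binding z-scores take the random background probes as reference.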

[2] = system: LXRa:RXRa (NR concentration 270 nM, RXRa partner concentration 90 nM)
Summary of the method: as §1

[3] = system: LXRa homodimer (NR concentration 270 nM)
Summary of the method: as §1

[4] = system: LXRb:RXRa (NR concentration 270 nM, RXRa partner concentration 90 nM)
Summary of the method: as §1

[5] = system: LXRb homodimer (NR concentration 270 nM)
Summary of the method: as §1

[6] = system: PPARa:RXRa (NR concentration 270 nM, RXRa partner concentration 90 nM)
Summary of the method: as §1

[7] = system: PPARg:RXRa (NR concentration 180 nM, RXRa partner concentration 90 nM)
Summary of the method: as §1

[8] = system: PPARg:RXRa 270nM:90nM, anti-RXR (NR concentration 270 nM, RXRa partner concentration 90 nM)
Summary of the method: as §1

[9] = system: PPARg:RXRa 30nM:10nM, anti-RXR (NR concentration 30 nM, RXRa partner concentration 10 nM)
Summary of the method: as §1

[10] = system: PPARg:RXRa 90nM:30nM, anti-RXR (NR concentration 90 nM, RXRa partner concentration 30 nM)
Summary of the method: as §1

[11] = system: PPARg:RXRa DBDmut IVT, anti-RXR (DBD mutation: RXRa K156A/R161A, NR concentration 270 nM, RXRa partner concentration 90 nM)
Summary of the method: as §1

[12] = system: PPARg:RXRa IVT, anti-PPARg (NR concentration 270 nM, RXRa partner concentration 90 nM)
Summary of the method: as §1

[13] = system: PPARg DBDmut:RXRa IVT, anti-PPARg (DBD mutation: PPARg1 K132A/R137A, NR concentration 270 nM, RXRa partner concentration 90 nM)
Summary of the method: as §1

[14] = system: PPARg DBDmut IVT, anti-PPARg (DBD mutation: PPARg1 K132A/R137A, NR concentration 270 nM)
Summary of the method: as §1

[15] = system: PPARg homodimer (NR concentration 180 nM)
Summary of the method: as §1

[16] = system: PXR:RXRa (NR concentration 270 nM, RXRa partner concentration 90 nM)
Summary of the method: as §1

[17] = system: PXR homodimer (NR concentration 270 nM)
Summary of the method: as §1

[18] = system: RARa:RXR (NR concentration 270 nM, RXRa partner concentration 90 nM)
Summary of the method: as §1

[19] = system: RARa homodimer (NR concentration 270 nM)
Summary of the method: as §1

[20] = system: RARb:RXRa (NR concentration 270 nM, RXRa partner concentration 90 nM)
Summary of the method: as §1

Sequence	PBM binding z-score [1]	PBM binding z-score [2]	PBM binding z-score [3]	PBM binding z-score [4]	PBM binding z-score [5]	PBM binding z-score [6]	PBM binding z-score [7]	PBM binding z-score [8]	PBM binding z-score [9]	PBM binding z-score [10]	PBM binding z-score [11]	PBM binding z-score [12]	PBM binding z-score [13]	PBM binding z-score [14]	PBM binding z-score [15]	PBM binding z-score [16]	PBM binding z-score [17]	PBM binding z-score [18]	PBM binding z-score [19]	PBM binding z-score [20]
TCTAGCTGGCCAGAGGGTCACTCAAGAGGTACGG	1.2	0.792	-0.669	1.05	-0.983	1.89	0.596	1.85	1.77	1.44	0.731	-0.216	-1.57	-1.05	0.244	1.38	-0.401	1.83	-0.851	1.73
TCTTGTATATCAATAGAGGTTAAGAAAGTGCGCT	0.889	3.66	0.646	1.74	0.472	1.77	0.559	1.69	3.02	2.45	1.98	1.05	0.574	1.14	0.383	3	0.496	1.54	0.672	0.997
GCATATAGGTAATACAATGTGAAAGTCCGATTGT	0.12	-0.102	0.125	-0.0369	-0.0471	0.701	1.29	0.561	0.448	0.672	4.03	2.5	1.42	1.13	0.581	0.112	0.544	0.557	0.819	0.0649
GCATATAGGTAATACAACGTGAAAGTCCGATTGT	-0.622	-0.502	-0.205	-0.638	-0.368	0.333	1.02	0.49	0.28	0.431	4.04	2.2	0.468	0.495	-0.277	-0.414	-0.12	-0.549	0.219	-0.451
CAAACTAGGTCAGAGGTCAAAGTCGAGCCAACCA	7.41	6.65	5.53	6.17	2.6	7.53	13.4	11.1	11.7	12.8	8.29	8.85	2.06	4.69	5.7	6.37	2.49	8.36	2.29	5.18
CCTTACGGGTCAAGGTTAAAGCACGGGTGGTACG	5.62	3.83	0.272	3.14	0.0143	5.08	5.05	5.34	2.38	4.5	1.83	3.82	0.996	0.275	3.27	3.65	0.419	4.78	1.39	4.12
ATCGAAAGGTCGAAGGGGAGTATACCCACCCGAA	4.05	3.15	0.303	2.7	0.76	4.19	3.19	2.91	1.16	1.99	-0.023	1.38	1.29	0.309	1.15	2.21	0.32	2.79	0.273	3.73
ACTAGCAGGCGAAGTTTGGGTCACTCAAACAAAG	-0.1	-0.222	-0.509	0.307	-0.961	1.22	-0.19	0.0876	-0.449	-0.106	-0.461	0.0553	-0.763	-1.05	-0.0559	0.583	-0.27	1.15	-0.491	1.14
ATCTCTAGGTAACAAAGTTCAGTGAATGCCGAAC	0.948	1.9	2.1	1.27	0.958	2.12	2.01	3.09	1.01	2.42	3.03	3.03	1.17	0.837	1.24	2.36	2.09	1.61	0.834	2.4
TCATACAGGTAATACAGGTGAAAGTCGGCATCTA	0.813	1.42	0.615	1.31	0.285	1.88	0.982	2.34	3.85	3.1	3.1	2.32	1.11	1.28	1.24	0.855	0.48	1.23	1.28	0.835
TAGCCTAGGTAAGATCGGGCCAGTATACGCTATA	-0.504	-0.787	-0.612	-0.831	-1.39	-0.58	0.0812	-0.494	-0.743	-0.292	-0.504	-0.0138	-2.06	-1.02	-0.948	-0.638	-0.73	-0.261	-1.46	-1.22
TCTAGTTGGTCACGTAGGTCACACACGACGGGTA	2.06	1.85	1.01	2	0.514	2.78	2.17	3.05	3.43	3.35	2.33	3.55	1.17	0.772	2.46	2.27	0.538	2.84	0.979	3.26
CAGCCTAGGTCAGGGCCATTATAGGAGGAACGTT	1.65	1.08	-0.000598	0.902	-0.851	2.17	1.2	1.24	-0.158	0.533	1.48	1.78	-0.531	-0.742	0.564	0.649	-0.202	1.15	0.229	3.45
ATCACTAGGTAAAAGTTCAGTGAATCCCGAGGAT	0.841	1.47	1.23	0.945	0.59	4.85	8.25	8.67	7.65	9.23	3.38	4.52	1.04	1.36	1.02	2.08	1.55	1.9	1.02	2.49
AGAATGAGGTTAAGATCGGGGAAACAGAATACAT	2.13	4.69	-0.244	2.3	0.08	3.65	2.06	2.53	0.954	1.75	3.24	2.85	1.19	0.972	1.09	0.98	0.624	1.93	0.617	1.95
CCGACTGGGGCATAAGGTGACCATAAGCCAGCCC	-0.111	-0.426	-0.561	-0.432	-1.62	1.3	2.04	2.92	0.757	2.38	2.39	3.15	-0.511	-1.28	0.186	-0.504	-0.373	0.332	-0.248	1.23
CCTAGCAGGCCAGGGTCACACAAGCATTTCGCTT	2.57	2.38	-0.252	2.77	-0.795	4	2.01	2.57	0.18	1.59	0.592	1.47	-0.955	-1.08	1.19	3.43	-0.631	4.06	0.145	2.9
CCTTACGGCTCACTGACAGGTTATAGCATTTGGA	0.367	0.347	0.304	0.294	-0.0562	0.311	0.426	-0.0307	0.448	0.0518	0.701	-0.612	0.0543	-0.0527	0.157	0.158	0.192	0.669	0.331	0.0996
CGAATTAGGTCAAGGACAGTGAATCTCCGCACGC	4	2.54	0.286	1.97	0.123	4.92	6.8	6.22	3.82	5.57	8.12	8.06	3.79	1.82	1.89	1.28	0.205	2.79	0.19	4.18
GCTAGTTGGTCAGTACAAGGTCACACACCGGTCG	2.58	2.63	2.97	2.59	0.352	3.05	1.38	1.94	0.146	1.33	0.892	2.35	-0.0423	0.196	2.2	3.74	1.58	3.91	0.633	3.36
CGAACGAGGGCATGAGTTGATAGCGAATGCCGAT	0.658	0.274	-0.522	-0.0069	-0.724	1.51	1.34	1.65	0.171	1.04	3.22	2.24	-0.216	-0.415	0.483	0.461	-0.235	0.351	-0.349	1.97
AGAATGAGGTTATACGTAGAACAGGGAAGAAAGT	2.01	1.58	-0.14	1.56	0.0441	3.07	2.2	1.83	1.07	1.68	4	1.9	1.52	1.09	1.26	1.09	0.773	1.36	-0.459	1.36
GCAGTCAGGTGAAACGCAGGTAACTCAGGGTGGC	0.205	-0.0689	-0.816	-0.344	-1.08	0.614	0.152	0.222	-0.525	0.166	1.84	0.996	-0.763	-0.908	-0.83	-0.443	-0.701	0.159	-1.13	1.03
GAAGACAGGTGAAACGCAGGTAACTCAGGGTGGC	0.0149	0.318	-0.652	-0.0898	-0.743	1.14	0.681	0.383	-0.249	-0.0724	0.674	1.15	0.0757	-0.907	-0.0582	-0.0972	-0.579	0.542	-0.418	0.745
AGAATGAGGTTACCAAAGATGAGGGAAACGCTTG	1.89	2.71	-0.269	1.35	-0.264	3.26	2.61	2.78	1.03	1.94	3.67	3.1	1.29	0.621	0.657	1	0.117	1.79	0.142	2.14
GCTGCTAGGTCACCTGATGGTCAGCTAAAGCTCG	3.25	2.4	-0.338	1.66	-0.22	3.22	2.21	2.86	0.569	1.95	4.7	4.09	0.447	0.446	1.57	1.2	-0.963	2.67	-0.925	3.86
